# KDM4E inh = inhibitors of human JMJD2E histone demethylase; B2RXH2; JMJD2E catalytic domain, FDH-coupled NADH fluorescence (FDH is formaldehyde dehydrogenase); Potency, µM (top dose mostly 57.1 µM), actives largely listed as inhibitors; 230,000 compounds, 1.6% hits; AID 2147; active = well fitted inhibition curve with a large enough effect, not every such curve was filed as active; inconclusive = small, poorly fitted or top-dose-only effect, or another doubt; inactive = no such curve, though single readings can be large or run the other way; also: nearly all actives have a fitted effect of over 50% in size
# Target sequence (B2RXH2 1-337 limits assumed): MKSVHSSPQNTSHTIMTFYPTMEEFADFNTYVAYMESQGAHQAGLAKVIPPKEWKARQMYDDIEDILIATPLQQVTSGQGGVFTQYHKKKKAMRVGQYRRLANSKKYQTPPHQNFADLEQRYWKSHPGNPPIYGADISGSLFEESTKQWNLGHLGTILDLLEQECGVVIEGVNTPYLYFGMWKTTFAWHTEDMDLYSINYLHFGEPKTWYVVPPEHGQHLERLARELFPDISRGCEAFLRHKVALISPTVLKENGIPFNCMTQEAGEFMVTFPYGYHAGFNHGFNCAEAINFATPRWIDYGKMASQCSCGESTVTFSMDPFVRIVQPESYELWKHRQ
# Tau fluor cs = counter-screen for tau fibril formation inhibitors; AID 1463; 280,000 compounds, 0.93% hits; tau K18 P301L Alexa594 fluorescence, heparin fibrillization; Potency, µM (top dose mostly 57.7 µM); also: nearly all actives have a fitted effect of over 55% in size
#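 Human tau K18 P301L (15 uM unlabeled, 0.24 uM Alexa 594-labeled) in 100 mM sodium acetate pH 7 with 20 uM heparin, 6 hr at 37 C. ThT 30 uM added, 1 hr ambient; Alexa 594 FP and total fluorescence read at 555/632 nm.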
# Tau FP inhib = inhibitors of human tau fibril formation | Potency, µM (highest dose often 57.7 µM), actives largely listed as inhibitors | AID 1468 | P10636 | 280,000 compounds, 0.39% hits | K18 P301L tau heparin fibrillization, Alexa594 FP, 6 h; also: nearly all actives have a fitted effect of over 55% in size
# Target sequence (P10636 561-689 P618L limits assumed): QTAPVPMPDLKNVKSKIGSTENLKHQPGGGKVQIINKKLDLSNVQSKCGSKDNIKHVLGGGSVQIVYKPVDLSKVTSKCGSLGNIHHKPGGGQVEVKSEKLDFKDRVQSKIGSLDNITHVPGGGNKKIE
#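 Quantitative HTS format: compounds meet 15 uM recombinant K18 P301L tau and Alexa 594-tau tracer in 100 mM sodium acetate pH 7; 20 uM heparin triggers fibrillization at 37 C over 6 hr; FP gives the signal.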
# Tau ThT inhib = blocks human tau fibril formation measured by thioflavin T; recombinant tau K18 P301L (four-repeat tau fragment), heparin-induced fibrillization, ThT fluorescence; Potency, µM (titrated, usually from 57.4 µM), hits mostly inhibitors; 270,000 compounds, 2.1% hits; also: nearly all actives have a fitted effect of over 55% in size
#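 Aggregation was driven by heparin (20 uM final) acting on recombinant tau […] bearing P301L in 100 mM sodium acetate pH 7; fibrils were detected with Thioflavin T.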
# FBPA coupling cs = coupling enzyme interference in Giardia aldolase counter-screen; AID 2472; 290,000 compounds, 0.67% hits; coupling enzyme system counterscreen, AmpLite Red fluorescence; activity change, negative = inhibition, % at 58.2 µM, hits read low; in the data active = activity change below about -30%
#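 First, compound is pin-transferred into glyceraldehyde-3-phosphate coupling-enzyme reagent at 57.5 uM final and held 10 min at RT. Next, substrate, coupling system and AmpLite Red are added. After 20 min RT, fluorescence (525/598 nm) is read.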
# Hits are given with their value; i = inactive; ? = inconclusive; nt = no result shown; [ ] = remark or other dose. Most compounds without a hit are left out; they make up all but 3% or so of the library. Unless noted, calls follow the shape of the dose curve; as a rule, active = well fitted curve in the direction sought with a large enough effect; inconclusive = small, poorly fitted or top-dose-only effect, or another doubt; inactive = no such curve, though single readings can be large; an effect the other way counts as inactive or inconclusive.
SMILES,KDM4E inh,Tau fluor cs,Tau FP inhib,Tau ThT inhib,FBPA coupling cs
COc1ccc2c(c1)CCc1cn3nc(C)cc3nc1-2,?,i,i,?,-45
O=C(O)CCCNc1cc(N2CCN(C(=O)c3ccco3)CC2)c2noc3c2c1C(=O)c1ccccc1-3,nt,nt,nt,nt,i
COc1ccc(NC(=O)CSc2nc(-c3ccccc3)[nH]c2-c2ccccc2)cc1OC,nt,15.8µM[quencher],i,?,nt
CCCOC(=O)c1c(NC(=O)C(C)Sc2nc(-c3ccccc3)cc(C(F)(F)F)n2)sc(C(=O)N(C)C)c1C (stereo unspecified),nt,i,i,?,nt
COc1ccc(-c2nc(SCC(=O)Nc3nccs3)c(-c3ccc(Cl)cc3)[nH]2)cc1,i,i,i,i,i
CCOc1cc(Cn2c(-c3ccc(O)c(OCC)c3)nc3ccccc32)ccc1O,nt,?,i,?,nt
Cc1ccc(NC(=O)Nc2nnc(CSCCOc3ccc(Cl)cc3)s2)cc1,i,i,?,i,i
COc1ccc(/C=C2\CCCC(C(=O)C(F)(F)F)=C2O)cc1OC,25µM,i,?,16µM,i
CCN(CC)c1ccc(/C=N/NC(=O)c2ccccn2)cc1,i,i,i,10µM,i
O=C(CCN1C(=O)/C(=C/C=C/c2ccccc2)SC1=S)Nc1nc2ccccc2s1,i,i,i,3.5µM,i
COc1cc2ncnc(Nc3ccc(F)c(Cl)c3)c2cc1OCCCN1CCOCC1,nt,?,40µM,?,i
O=[N+]([O-])c1cccc(S(=O)(=O)Nc2nc3ccccc3nc2Nc2cccc(S(=O)(=O)N3CCCCC3)c2)c1,i,?,i,16µM,i
N#Cc1ccc(NCCNCC(=O)N2N=CCC2C#N)nc1 (stereo unspecified),nt,nt,nt,nt,i
COc1cc(C)c2c(c1C=O)Oc1c(c(C)c(O)c3c1C(O)OC3=O)OC2=O (stereo unspecified),?,?,25.1µM,14.1µM,i
Cc1ccccc1NC(=O)Nc1nnc(N2CCCCCC2)s1,nt,i,i,i,nt
COC(=O)C1=C(C(=O)OC)[C@@H]2N(C)c3ccc(OC)cc3[C@@]23C[C@@H](C(=O)OC)N(S(=O)(=O)c2ccc(C(F)(F)F)cc2)C3=N1,i[11.4 µM],i[11.6 µM],i[11.6 µM],i[11.5 µM],i
CN(C)/[N+]([O-])=N/Oc1cc(ON=[N+]([O-])N2CCN(c3ncccn3)CC2)c([N+](=O)[O-])cc1[N+](=O)[O-],nt,nt,nt,nt,i
CCS(=O)(=O)n1nc(-c2ccco2)nc1SC,i,i,i,i,-76
COc1ccc(CC(=O)Nc2ccc3nc(N4CCCCC4)cc(C)c3c2)cc1,nt,12.6µM[quencher],i,?,nt
N#C/C(=C\C1=C(N2CCOCC2)C(=C/c2cccc([N+](=O)[O-])c2)/CC1)C(=O)Nc1ccccc1F,i,i,?,2.2µM,i
Cc1cccc(N2CCN(C(=O)c3cccn3-c3nnc(N4CCCCC4)s3)CC2)c1C,nt,i,i,?,nt
CC(=O)c1cccc(NC(=O)Nc2sc3nc4n(c(=O)c3c2C)CCC(C)CC4)c1 (stereo unspecified),nt,11µM[quencher],?,?,nt
COc1ccc(N2CCN(C(=O)CSc3c4c(nc5ccc(Cl)cc35)CCCC4)CC2)cc1,nt,?,i,14.1µM,nt
O=[N+]([O-])c1cc(-c2cnc3ccccc3n2)ccc1Cl,i,i,i,?,i
CCOC(=O)c1cc(-c2ccccc2)nn1-c1ccccn1,i,i,i,i,-34
SMILES,KDM4E inh,Tau fluor cs,Tau FP inhib,Tau ThT inhib,FBPA coupling cs
S=C(NC1CCCCC1)N1CCN(c2ncccn2)CC1,?,i,i,i,i
CC1=NOC(=O)/C1=C/c1ccc2c(c1)OCO2,?,i,i,?,i
O=C(Nc1cccc(-c2csc(Nc3ccccc3)n2)c1)c1cc([N+](=O)[O-])cc(C(F)(F)F)c1,nt,nt,nt,nt,i
COc1ccc(O)c(/C=N/Nc2nc(Nc3ccccc3)nc(-n3nc(C)cc3C)n2)c1,14.1µM,?,?,?,i
O=C(OCn1ncc(Cl)c(Cl)c1=O)c1ccccc1Cl,i,i,i,14.1µM,i
Cc1ccccc1-c1cc(C(=O)Nc2sc(C)c(C)c2C(N)=O)c2ccccc2n1,i,?,?,22µM,i
CCN(CCCCO)c1nc(C)nc2c1c(C)c(C)n2-c1c(C)cc(C)cc1C,nt,nt,nt,nt,i
CC(C)Oc1cc(NC(=O)CSCC(=O)Nc2cccc(C(F)(F)F)c2)c(Cl)cc1Cl,i,?,35µM,i,i
CC1=NN(c2nc(-c3ccc(C)cc3)cs2)C(=O)C1N=Nc1ccc(C(N)=O)cc1 (stereo unspecified),i,?,i,2.8µM,i
COc1ccc(NC2=NC(=S)N(c3ccccc3C)C23CCCCC3)cc1,i,i,i,i,i
CN(C)c1ccc(CC2C(=O)Nc3ccccc32)cc1 (stereo unspecified),3.2µM,?,?,32µM,-39
COC(=O)C1=C(C)NC(=O)/C1=C\c1ccc2c(c1)OCO2,i,i,i,13µM,i

# Compound activity (PubChem BioAssay)
